Experiments:
[1] = tested on: Human papillomavirus type 1a protein E7 (residues 44-93); assay: small molecules binding HPV E7 44-93 – biochemical, small-molecule microarray, residues 44-93, 635 nm fluorescence, primary screen (AID 1108); conditions: fluorescence 635 nm, higher = more signal;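 note: E7 fragment applied at 1 µg/mL in TBST for 1 h at 4 C; score combines spot fluorescence with its signal to noise ratio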
[2] = hepatitis C replication reporter changes, two-sided – Huh7 cells, luciferase reporter, HCV replication inhibitor project, primary screen (AID 1109); conditions: Huh7 HCV replicon luciferase reporter, 48 h; higher = more signal;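 note: huh7 hepatoma cells harbouring a luciferase neomycin HCV replicon reporter; luciferase luminescence as measure of HCV replicon replication; test concentration not given here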
[3] = biological target: Left-right determination factor 2 (Homo sapiens) (UniProt O00292); assay: small molecules binding LEFTY2 protein – biochemical, small-molecule microarray, 635 nm fluorescence scan, primary screen (AID 1110); conditions: higher = more signal
[4] = biological target: Calmodulin-1 (Homo sapiens) (UniProt P0DP23); assay: small molecules binding calmodulin-1 with EGTA – biochemical, small-molecule microarray, Cy5-labelled CALM1, profiling panel (AID 1111); conditions: Cy5-CALM1 binding fluorescence, higher = more signal;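 note: labelled calmodulin applied in Tris saline Tween buffer holding calcium plus EGTA and DTT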
[5] = biological target: Calmodulin-1 (Homo sapiens) (UniProt P0DP23); assay: small molecules binding Ca-loaded calmodulin-1 – biochemical, small-molecule microarray, Cy5-labelled CALM1, plus calcium, artefact control for SMM control-protein annotation, profiling panel (AID 1112); conditions: Cy5-CALM1 binding fluorescence, higher = more signal;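 note: score merges spot fluorescence with signal to noise from triplicate slides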
[6] = probe aWnt5a binding to arrayed compounds – biochemical, biotinylated probe, 635/667 nm fluorescence, primary screen (AID 1113); conditions: small-molecule microarray, higher = more signal;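 note: score merges 667 nm fluorescence intensity with signal-to-noise per printed feature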
[7] = probe aShh binding to arrayed compounds – biochemical, biotinylated probe, 635/667 nm fluorescence, primary screen (AID 1114); conditions: small-molecule microarray, higher = more signal;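 note: probe is biotin-labelled aShh protein from a stem cell growth factor screen; measures binding of labelled protein to compounds printed on the slide; score merges feature fluorescence at 667 nm with signal-to-noise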
[8] = probe aNog binding to arrayed compounds – biochemical, biotinylated probe, 635/667 nm fluorescence, primary screen (AID 1115); conditions: small-molecule microarray, higher = more signal;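 note: probe is biotinylated aNog protein used at 0.15 µg/mL for 1 h at 4 C; z-score combines 667 nm fluorescence of each spot with its signal to noise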
[9] = biological target: Torsin-1A-interacting protein 1 (Homo sapiens) (UniProt Q5JTV8); assay: compound microarray binding of lysate hLAP1 – cell lysate, small-molecule microarray, COS7 lysate, 635/667 nm fluorescence, primary screen (AID 1116); conditions: 635 nm fluorescence, higher = more signal
[10] = biological target: Alpha-bungarotoxin (Bungarus multicinctus) (UniProt P60615); assay: compounds binding labelled alpha-BTX control protein – biochemical, small-molecule microarray, Alexa647 label, 635/667 nm fluorescence, artefact control for SMM control protein annotation, profiling panel (AID 1117); conditions: alpha-BTX-A647 binding fluorescence, higher = more signal
Alpha-bungarotoxin (Bungarus multicinctus), sequence (P60615 whole entry, looked up): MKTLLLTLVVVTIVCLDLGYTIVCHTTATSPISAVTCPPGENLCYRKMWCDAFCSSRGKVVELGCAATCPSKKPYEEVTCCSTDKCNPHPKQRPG

Torsin-1A-interacting protein 1 (Homo sapiens), sequence (Q5JTV8 whole entry, looked up): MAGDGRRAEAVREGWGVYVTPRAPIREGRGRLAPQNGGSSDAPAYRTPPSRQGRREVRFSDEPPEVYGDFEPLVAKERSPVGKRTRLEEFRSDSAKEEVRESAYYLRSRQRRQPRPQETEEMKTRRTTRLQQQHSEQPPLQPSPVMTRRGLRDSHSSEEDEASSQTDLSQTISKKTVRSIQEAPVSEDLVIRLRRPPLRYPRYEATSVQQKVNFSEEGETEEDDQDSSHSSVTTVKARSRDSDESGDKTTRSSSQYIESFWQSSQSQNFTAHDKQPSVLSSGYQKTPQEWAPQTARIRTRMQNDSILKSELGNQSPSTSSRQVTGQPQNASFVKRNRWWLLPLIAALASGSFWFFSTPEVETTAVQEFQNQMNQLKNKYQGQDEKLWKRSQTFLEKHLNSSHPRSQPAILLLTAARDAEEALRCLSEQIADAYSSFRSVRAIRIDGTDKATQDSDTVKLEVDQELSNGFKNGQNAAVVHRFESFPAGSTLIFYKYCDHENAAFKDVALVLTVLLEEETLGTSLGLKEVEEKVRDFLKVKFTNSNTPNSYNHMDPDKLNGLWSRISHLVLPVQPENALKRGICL
Left-right determination factor 2 (Homo sapiens), sequence (O00292 whole entry, looked up): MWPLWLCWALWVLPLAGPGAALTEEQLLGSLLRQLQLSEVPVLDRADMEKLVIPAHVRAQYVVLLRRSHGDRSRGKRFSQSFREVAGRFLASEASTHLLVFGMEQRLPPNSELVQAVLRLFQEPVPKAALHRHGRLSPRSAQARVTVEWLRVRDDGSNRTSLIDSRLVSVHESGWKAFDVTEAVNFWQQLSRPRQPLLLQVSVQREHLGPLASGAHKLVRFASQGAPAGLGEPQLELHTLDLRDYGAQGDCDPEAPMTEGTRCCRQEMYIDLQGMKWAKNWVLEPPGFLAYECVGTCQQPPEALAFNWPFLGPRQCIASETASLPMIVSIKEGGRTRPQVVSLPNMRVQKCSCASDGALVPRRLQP

Row | SMILES | composite z-score [1] | z-score [2] | composite z-score [3] | composite z-score [4] | composite z-score [5] | composite z-score [6] | composite z-score [7] | composite z-score [8] | composite z-score [9] | composite z-score [10]
1 | COC(=O)c1c2oc(c1C(=O)OC)C(=O)N[C@H](Cc1ccccc1)Cn1nncc1C1(CCCCC1)NC(=O)N[C@H](CO)CC2 | 0.613 | -0.398 | 0.0801 | -0.16 | -0.661 | -0.0179 | -0.138 | -0.308 | -0.208 | -0.181
2 | C=C(C(=O)CC[C@@H](OC(=O)c1cccnc1)c1ccc(OCCO)cc1)C(C)C | 0.16 | -4.49 | 0.286 | -0.277 | -1.85 | -0.0145 | -0.0035 | -0.0863 | 2.09 | 0.46
3 | CCCNC(=O)[C@@]1(C)c2ccccc2C(=O)N(C(C)C)[C@H]1c1ccc(CO)cc1 | -0.0794 | -1.99 | -1.28 | -0.58 | -0.145 | -0.212 | -0.262 | -0.0172 | -0.109 | -0.731
4 | C=C[C@H](OC)[C@@H](OC(=O)Nc1ccc(SC)cc1)c1ccc(OCCO)cc1 | 1.03 | 2.8 | 0.105 | 0.0629 | 0.362 | 0.0433 | -0.0035 | 0.375 | 1.35 | 1.62
5 | Cc1ccc(N2C(=O)c3ccccc3[C@](C)(C(=O)NCCN3CCOCC3)[C@@H]2c2ccc(CO)cc2)nc1 | -0.742 | 0.548 | -1.28 | -0.597 | -0.583 | -0.228 | 0.0442 | -0.244 | -0.869 | -1.44
6 | CCCC[C@@H]1C[C@H]1[C@@H](NC(=O)c1ccco1)c1ccccc1 | -1.35 | -2.26 | -2.75 | -0.352 | 0.479 | -0.258 | 0.108 | -0.218 | -1.63 | -0.703
7 | O=P(NCC1(CC2(c3ccccc3)CO2)CC1)(c1ccccc1)c1ccccc1 (stereo not given) | -0.498 | -1.17 | -1.79 | -0.0905 | 0.388 | -0.0384 | 0.826 | -0.45 | -0.225 | -0.879
8 | CCCC[C@H]1OB(O)C[C@H]2C1=C(COc1ccccc1)C[C@H]1C(=O)N(Cc3ccccc3)C(=O)[C@H]12 | 1.38 | -1.72 | 0.377 | 0.324 | -0.774 | -0.176 | -0.0709 | -0.273 | -0.0868 | 1.04
9 | C=C(COC)C(=O)CC[C@@H](OC(=O)c1ccccc1-c1ccccc1C(=O)O)c1ccc(CO)o1 | 0.512 | -4.48 | 1.01 | 1.63 | 0.417 | -0.256 | -0.34 | -0.251 | 0.709 | 0.206
10 | CC1CC/C=C\[C@H]2OC34C=CCN(Cn5nnc6ccccc65)C(=O)[C@H]3N(CCCO)C(=O)[C@@H]4C2C(=O)O1 (stereo not given in full) | -0.311 | -0.486 | -1.28 | -0.484 | 0.25 | -0.228 | 0.0121 | -0.201 | 0.479 | -0.744
11 | CN(C)CCCC[C@@H]1NC(=O)[C@@H]2C[C@H](C(=O)NCc3ccc(F)cc3)[C@H](c3cccc(OCCO)c3)N2C1=O | 1.17 | 0.679 | 0.748 | 0.337 | 0.136 | -0.1 | 0.207 | -0.399 | 1.07 | 0.356
12 | Cc1ccc(S(=O)(=O)N2CC(C(=O)O)=CCC2c2ccccc2)cc1 (stereo not given) | 0.467 | -0.212 | -1.58 | 0.0207 | 0.52 | 0.173 | 0.0639 | -0.468 | 0.505 | 0.277
13 | COc1ccc([Si](C)(C)[C@@H]2[C@@H](CCO)O[C@]3(C(=O)N(Cc4cccc(N(C=O)c5ccccc5)c4)c4ccccc43)[C@H]2C)cc1 | -0.179 | -4.85 | -0.223 | 1.13 | 1.09 | -0.176 | 0.0611 | -0.0002 | 0.494 | 0.956
14 | COC(=O)[C@@]1(Cc2ccccc2)[C@H]2c3cc(C(=O)N(C)C)n(Cc4cc(F)c(F)c(F)c4)c3C[C@H]2CN1C(=O)c1ccccc1 | 1.28 | -1.87 | -0.762 | 1.39 | 0.449 | 0.216 | 0.415 | 1.79 | 0.845 | 0.517
15 | CCOC(=O)C[C@H]1[C@H](OC(=O)c2ccc(C(=O)c3ccccc3)cc2)[C@@H](NC(=O)c2ccc3ccccc3n2)c2cc(OCCCO)ccc2N1C(=O)c1ccc2ccccc2n1 | 1.03 | -0.931 | 0.691 | 0.338 | -0.59 | 0.0761 | -0.0904 | -0.158 | 1.92 | 0.583
16 | C=C(COC)/C(=C/C[C@H](OC(C)=O)c1ccccc1OCCO)c1cnc2ccccc2c1 | 1.29 | -1.57 | 0.425 | 0.177 | -0.173 | -0.0944 | 0.0756 | 0.226 | -0.0998 | 0.625
17 | CN(C)CCCC[C@@H]1NC(=O)[C@@H]2C[C@H](C(=O)NCCCCCN)[C@H](c3ccc(O)cc3)N2C1=O | 0.0063 | 0.285 | -0.93 | 1.99 | 1.42 | -0.208 | -0.026 | 0.262 | 0.777 | 1.19

From PubChem BioAssay
